35 compounds from PubChem BioAssay (Tox21) can be followed below.

Inconclusive results are not listed. Entries that show only a call come without a potency. Unmarked numbers belong to inactive results. Activity calls are given as the source filed them. Calls follow the shape of the dose curve; as a rule, active = well fitted curve in the direction sought with a large enough effect in the repeat runs; inconclusive = weak or mixed curves; inactive = no such curve, though single readings can be large; an effect the other way counts as inactive or inconclusive.

One experiment can be described thus: qHTS assay to identify small molecule antagonists of the retinoid acid receptor (RAR) signaling pathway - cell viability counter screen (AID 1159551). Also: nearly all actives have a fitted effect of over 35% in size. The settings on record: C3RL4 cells viability, ATP luminescence (CellTiter-Glo), 6 h; series mostly up to 92.4 µM. The method, boiled down:
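C3RL4 cells were seeded overnight at 37 C, then treated with compounds plus 1 uM (final) retinol for 6 h at 37 C. Viability was read as ATP by CellTiter-Glo luminescence after 30 min at room temperature.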
In general terms: qHTS replaces the single test concentration by a dilution series.
In the case of `CCN1CCN(c2cc(-c3ccc(F)cc3)c3c(n2)CCCCCC3)CC1`, the activity change, negative = cytotoxicity was 0.574% [at 19 µM].

As to `CCCN(CCc1cccs1)[C@H]1CCc2c(O)cccc2C1`, the Potency entry is “inactive”.

Take `CC(=O)Oc1ccc(C2(c3ccc(OC(C)=O)cc3)C(=O)Nc3ccccc32)cc1`: the Potency result was “inactive”.

Regarding `CC(C)(C)C1=CC(=O)C=C(C(C)(C)C)C1=O`, the Potency result is “inactive”.

Consider `CCCCCCCC/C=C\CCCCCCCC(=O)NCc1ccc(O)c(OC)c1`, for which the Potency entry was “inactive”.

On to `C/C=C/C=N/NC(=O)c1ccncc1`, for which the Potency entry was “inactive”.

Take `CN(C)c1ccc(N=Nc2ccccc2C(=O)O)cc1`: the Potency result was “inactive”.

As to `O=C1Nc2ccc(Cl)cc2[C@@](C#CC2CC2)(C(F)(F)F)O1`, the Potency entry is “inactive”.

For `CCCCCCCC/C=C/CCCOC(C)=O`, the Potency result is “inactive”.

Turning to `O=S(=O)(O)CCCN1CCOCC1`, the Potency result was “inactive”.

Consider `CCN(CC)CCSC(=O)C(c1ccccc1)c1ccccc1`, for which the Potency result was “inactive”.

Consider `O=C(O)Cc1ccc(OCCNC[C@H](O)c2ccccc2)cc1`, for which the Potency result was “inactive”.

Take `CC1(C)C(=O)N(Br)C(=O)N1Br`: the Potency result is “inactive”.

Regarding `CCC(C)(C)c1cc(O)c(C(C)(C)CC)cc1O`, the Potency result was “inactive”.

In the case of `c1cc(OCC2CO2)cc(OCC2CO2)c1` (centres undefined), the Potency entry is “inactive”.

Consider `COc1cccc(CCc2ccccc2OCC(CN(C)C)OC(=O)CCC(=O)O)c1` (centres undefined), for which the Potency result was “inactive”.

For the compound `CCCCNc1c(C(=O)OCC)c(C)nc2c1cnn2CC`, the Potency entry was “inactive”.

Consider `Cc1cn[nH]c1`, for which the Potency result was “inactive”.

Regarding `CC1CCCCN1CCCOC(=O)c1ccc(OC2CCCCC2)cc1` (centres undefined), the Potency result is “inactive”.

In the case of `CCNc1nc(NC(C)CC)nc(OC)n1` (centres undefined), the Potency result was “inactive”.

`O=C(O)CCCCCCC(=O)O`: the Potency result is “inactive”.

On to `NCCCC(O)(P(=O)(O)O)P(=O)(O)O`, for which the Potency entry is “inactive”.

Turning to `O=C(c1ccccc1)c1cc(Cl)ccc1O`, the Potency result was “inactive”.

As to `COC(=O)CC(C)CCC=C(C)C` (centres undefined), the Potency result is “inactive”.

Turning to `c1cc2c3c(c1)ccc1cccc(c13)C2`, the Potency entry was “inactive”.

`CC(=O)Oc1ccc(C2(c3ccc(OC(C)=O)cc3)Oc3ccccc3NC2=O)cc1`: the Potency entry is “inactive”.

Turning to `CCCCCCCCCCCC(=O)N(CC)CC`, the Potency result is “inactive”.

Turning to `CNC(=S)NN`, the Potency result was “inactive”.

Take `Cc1ccc(CCn2c3c(c4cc(Cl)ccc42)CN(C)CC3)cn1`: the Potency result was “inactive”.

Regarding `N[C@@H](CSSC[C@H](N)C(=O)O)C(=O)O`, the activity change, negative = cytotoxicity is -1.26% [at 0.349 µM].

As for `ClC/C=C\CCl`, the Potency result is “inactive”.

`C=CC(C)(CCC=C(C)C)OC(=O)/C=C/c1ccccc1` (centres undefined): the Potency result is “inactive”.

A further experiment can be described thus: qHTS assay to identify small molecule antagonists of the retinoic acid receptor (RAR) signaling pathway (AID 1159552; also: nearly all actives have a fitted effect of over 50% in size; also: potency is read from the fitted curve at half-maximal effect). Conditions: C3RL4 RARE luciferase reporter, retinol-stimulated, 6 h; series mostly up to 92.4 µM. The method, boiled down:
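RARE-luc C3RL4 cells; cpds + 1 uM (final) retinol, 6 hr, 37 C/5% CO2; luciferase reagent, 30 min RT, luminescence readout. Inhibitors of retinol-driven signal scored.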
On to `CCN1CCN(c2cc(-c3ccc(F)cc3)c3c(n2)CCCCCC3)CC1`, for which the activity, negative = inhibition was 9.21% [at 19 µM].

Take `CC(C)(C)C1=CC(=O)C=C(C(C)(C)C)C1=O`: the Potency entry is “inactive”.

Turning to `CCCCCCCC/C=C\CCCCCCCC(=O)NCc1ccc(O)c(OC)c1`, the Potency entry was “inactive”.

Consider `C/C=C/C=N/NC(=O)c1ccncc1`, for which the Potency result is “inactive”.

Take `CN(C)c1ccc(N=Nc2ccccc2C(=O)O)cc1`: the Potency entry was “inactive”.

Turning to `O=C1Nc2ccc(Cl)cc2[C@@](C#CC2CC2)(C(F)(F)F)O1`, the Potency is 29.8 µM (active).

For the compound `CCCCCCCC/C=C/CCCOC(C)=O`, the Potency result was “inactive”.

In the case of `O=S(=O)(O)CCCN1CCOCC1`, the Potency entry is “inactive”.

Consider `CCN(CC)CCSC(=O)C(c1ccccc1)c1ccccc1`, for which the Potency is 26.6 µM (active).

With `O=C(O)Cc1ccc(OCCNC[C@H](O)c2ccccc2)cc1`, the Potency entry was “inactive”.

Turning to `CC1(C)C(=O)N(Br)C(=O)N1Br`, the Potency result was “inactive”.

Regarding `CCCCNc1c(C(=O)OCC)c(C)nc2c1cnn2CC`, the Potency entry was “inactive”.

In the case of `Cc1cn[nH]c1`, the Potency entry is “inactive”.

On to `NC1(c2ccc(-c3nc4ccn5c(=O)[nH]nc5c4cc3-c3ccccc3)cc2)CCC1`, for which the Potency is 11.9 µM (active).

Turning to `CCNc1nc(NC(C)CC)nc(OC)n1` (centres undefined), the Potency entry was “inactive”.

On to `O=C(c1ccccc1)c1cc(Cl)ccc1O`, for which the Potency entry is “inactive”.

Turning to `COC(=O)CC(C)CCC=C(C)C` (centres undefined), the Potency result is “inactive”.

`c1cc2c3c(c1)ccc1cccc(c13)C2`: the Potency result was “inactive”.

As to `O=C1NCCN1CCN1CCC(c2cn(-c3ccc(F)cc3)c3ccc(Cl)cc23)CC1`, the Potency was 26.6 µM (active).

For the compound `CCCCCCCCCCCC(=O)N(CC)CC`, the Potency entry was “inactive”.

Consider `CNC(=S)NN`, for which the Potency was 43.3 µM (active).

Turning to `Cc1ccc(CCn2c3c(c4cc(Cl)ccc42)CN(C)CC3)cn1`, the Potency result was “inactive”.

`N[C@@H](CSSC[C@H](N)C(=O)O)C(=O)O`: the activity, negative = inhibition was 36.8% [at 0.349 µM].

As for `ClC/C=C\CCl`, the Potency entry is “inactive”.

Regarding `C=CC(C)(CCC=C(C)C)OC(=O)/C=C/c1ccccc1` (centres undefined), the Potency entry was “inactive”.

Another experiment in a line: qHTS assay to identify small molecule agonists of the retinoic acid receptor (RAR) signaling pathway (AID 1159553). Also: potency is read from the fitted curve at half-maximal effect. The settings on record: C3RL4 RARE luciferase reporter, agonist, 6 h; series mostly up to 73.3 µM. A digest of the protocol: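 C3RL4 cells carrying a RARE luciferase reporter were plated overnight at 37 C, then exposed to compounds in DMSO for 6 hr at 37 C and 5% CO2. Luminescence was read 30 min after luciferase reagent addition at room temperature.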
With `CN(Cc1cc(Br)cc(Br)c1N)C1CCCCC1`, the Potency entry is “inactive”.

Take `CCN1CCN(c2cc(-c3ccc(F)cc3)c3c(n2)CCCCCC3)CC1`: the Potency entry was “inactive”.

For the compound `CC(C)(C)C1=CC(=O)C=C(C(C)(C)C)C1=O`, the Potency result is “inactive”.

In the case of `C/C=C/C=N/NC(=O)c1ccncc1`, the Potency entry was “inactive”.

`CN(C)c1ccc(N=Nc2ccccc2C(=O)O)cc1`: the Potency is 1.09 µM (active).

Regarding `O=C1Nc2ccc(Cl)cc2[C@@](C#CC2CC2)(C(F)(F)F)O1`, the Potency result was “inactive”.

With `O=S(=O)(O)CCCN1CCOCC1`, the Potency entry was “inactive”.

With `CCN(CC)CCSC(=O)C(c1ccccc1)c1ccccc1`, the Potency result is “inactive”.

For `CC1(C)C(=O)N(Br)C(=O)N1Br`, the Potency result was “inactive”.

Regarding `CCCCNc1c(C(=O)OCC)c(C)nc2c1cnn2CC`, the Potency result was “inactive”.

Regarding `Cc1cn[nH]c1`, the Potency result is “inactive”.

With `CC1CCCCN1CCCOC(=O)c1ccc(OC2CCCCC2)cc1` (centres undefined), the Potency entry was “inactive”.

Turning to `O=C(c1ccccc1)c1cc(Cl)ccc1O`, the Potency entry is “inactive”.

Consider `c1cc2c3c(c1)ccc1cccc(c13)C2`, for which the Potency result is “inactive”.

Consider `CCCCCCCCCCCC(=O)N(CC)CC`, for which the Potency entry was “inactive”.

`Cc1ccc(CCn2c3c(c4cc(Cl)ccc42)CN(C)CC3)cn1`: the Potency entry was “inactive”.

Take `ClC/C=C\CCl`: the Potency result was “inactive”.
